According to PubChem BioAssay (NCI):
The panel holds about 83,000 compounds, 20% with a hit somewhere; the sample as a whole holds those more often.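 Note: values are percent growth. 100 is the growth of untreated cells, values between 100 and 0 indicate rising inhibition; between -100 and 0 indicates cell death.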 Unmarked numbers belong to inactive results. Active and inactive are the calls of the source. Rule for the calls: active = growth percent below 10; inactive = the rest.

How the values were obtained:
Assay in all cases: NCI-60 one-dose screen, 48 h (100 = growth as untreated, 0 = no growth, -100 = all killed)
Conditions in all cases: 10 µM unless noted
SR leukemia = system: SR leukemia
RPMI-8226 leukemia = system: RPMI-8226 leukemia
OVCAR-8 ovarian = system: OVCAR-8 ovarian
OVCAR-5 ovarian = system: OVCAR-5 ovarian
SK-OV-3 ovarian = system: SK-OV-3 ovarian
OVCAR-3 ovarian = system: OVCAR-3 ovarian
HS 578T breast = system: HS 578T breast
NCI/ADR-RES ovarian = system: NCI/ADR-RES ovarian
IGROV1 ovarian = system: IGROV1 ovarian
OVCAR-4 ovarian = system: OVCAR-4 ovarian

| SMILES | growth (SR leukemia) | growth (RPMI-8226 leukemia) | growth (OVCAR-8 ovarian) | growth (OVCAR-5 ovarian) | growth (SK-OV-3 ovarian) | growth (OVCAR-3 ovarian) | growth (HS 578T breast) | growth (NCI/ADR-RES ovarian) | growth (IGROV1 ovarian) | growth (OVCAR-4 ovarian) |
| --- | --- | --- | --- | --- | --- | --- | --- | --- | --- | --- |
| CCCCOP(=O)(OCCCC)C(C(=O)OCC)C(CC(=O)OCC)C(=O)OCC (configuration not stated) | 128% | 109% | 106% | 100% | 105% | 123% | 108% | 113% |  |  |
| Cc1ccc(-c2c3c(N)nc(-c4ccncc4)nc3nc3c2c(C)nn3-c2ccccc2)cc1 | 3.61% (active) | 62.5% | 21.9% | 65% | -22.1% (active) | 73.6% | 32.7% | 46.6% | 71.7% |  |
| Cc1ccccc1NC(=O)NC(CC(N)=O)c1ccc2c(c1)nc(-c1cccc(Oc3ccc(C(C)(C)C)cc3)c1)n2CCCN1CCCCC1C (configuration not stated) | -33.9% (active) | -29.2% (active) | 3.11% (active) | 88.8% | 103% | 53.2% | 6.75% (active) | 94.3% | 46.4% |  |
| CCCCNCCCN(CCCC)CCCNCCCC | 108% | 99.6% | 96% | 108% | 100% | 107% | 80.2% | 99.9% |  |  |
| CCCCCCCCCCCCCCCCCC1=NC(C)(CO)CO1 (configuration not stated) | 118% | 86.7% | 97.6% | 90.5% | 97.8% | 95.3% | 92.5% | 85.8% | 101% |  |
| Cc1sc2nc(N3CCCCC3)[nH]c(=O)c2c1C | 97% | 106% | 96.5% | 108% | 92.3% | 113% |  | 96.5% |  |  |
| COc1cc(C2=NN(C=O)C(c3cccc(Nc4ccnc5cc(Cl)ccc45)c3)C2)cc(OC)c1OC (configuration not stated) | 9.32% (active) | 53.7% | 70% | 94.2% | 80.5% | 85.2% |  | 65.5% | 102% |  |
| CNCCCn1c2c(c3ccc(F)cc3c1=O)C(=O)c1cc(OC)cnc1-2 | -9.31% (active) | -20.4% (active) | -19.8% (active) | -8.53% (active) | -24.5% (active) | -11.4% (active) | 22.1% | 3.1% (active) | 11.4% |  |
| Cc1cc(=O)oc2cc(OCCn3c(C)nn(-c4ccc(Cl)cc4)c3=O)ccc12 | 21.2% | 31% | 17.7% | 38.8% | 41.1% | 14.8% | 34.8% | 24.7% | 59.7% |  |
| COc1ccc(-c2cc(-c3nnc(SCC(=O)Nc4ccc(C(C)=O)cc4)n3-c3ccccc3)c3ccccc3n2)cc1OC | 121% | 105% | 104% | 106% | 81.6% | 96.8% | 108% | 104% | 105% |  |
| Cc1n(Cc2ccc3ccccc3c2)cc[n+]1Cc1ccc2ccccc2c1 | -3.72% (active) | 2.6% (active) | 3.06% (active) | 20.6% | 21% | -1.02% (active) |  | 92.7% | -38.1% (active) |  |
| Cc1cc(C)cc(S(=O)(=O)n2ccc(-c3ccc4c(c3)CCC(C)(C)O4)n2)c1 | 76.5% | 73.2% | 91% | 116% |  | 87.9% | 92.7% | 79% | 105% | 67.3% |
| O=C1C=CC(=O)N1c1ccccn1 | 79.4% | 113% | 111% | 97.9% | 115% | 119% | 97.4% | 106% | 113% |  |
| Oc1ccccc1/C=N/N1CCCCCC1 | 99.3% | 99.6% | 116% | 105% | 112% | 108% | 114% | 101% |  |  |
| COc1ccc(-c2cc(-c3cccnc3)nc(S(=O)(=O)CC(=O)Nc3ccc(C)cc3)c2C#N)cc1OC | 77.4% | 79.8% | 91.6% | 120% |  | 95.4% | 81.9% | 86.8% | 107% | 90.3% |
| CCOC(=O)c1cc2oc(/C=C/c3cc(=O)c4cc(Cl)ccc4o3)cc2[nH]1 | 87.9% | 94.3% | 105% | 89.3% | 98.5% | 72.3% | 71.2% | 93.6% |  |  |
| O=Cc1ncc(-c2ccc(C(F)(F)F)cc2)c(NC2CCCCCC2)n1 | -29.1% [100 µM] (active) | -35.1% [100 µM] (active) | -68.2% [100 µM] (active) | -91.8% [100 µM] (active) | -13.7% [100 µM] (active) | -94.5% [100 µM] (active) | -39.1% [100 µM] (active) | -69.8% [100 µM] (active) |  |  |
| c1cc[n+](Cc2ccnc3ccccc23)cc1 | 24.1% | 97.1% | 99.6% | 103% | 103% | 118% | 109% | 109% | 117% |  |
| O=C(Nc1ccc(Cl)cc1)Nc1ccccc1CNc1nc(Nc2ccc(OCCN3CCCC3)cc2)ncc1Cl | 1.33% (active) | -24.2% (active) |  | 105% | 91.6% | -77.9% (active) | 96.4% | -35.9% (active) | 15.8% | -47.4% (active) |
| O=C(Nc1nc2c(C(F)(F)F)cccc2s1)c1cc(Cl)ccc1O | 7.18% (active) | -22.7% (active) | 6.2% (active) | 29.3% | -8.89% (active) | 10.1% |  | 1.26% (active) | 24.2% |  |
| COc1ccc2cc(C3=CC(=O)CCC3)ccc2c1 | 91.8% | 92.6% | 105% | 98.7% | 120% | 106% | 116% | 95.6% | 104% |  |
| CCCCN=C(N)c1ccc(OCCSCCOc2ccc(C(N)=NCCCC)cc2)cc1 | 44.7% | 26.2% | 40.7% | 84.1% | 41% | 39.6% | 47.4% | 90.9% | 55.1% |  |
| O=C1c2cccc3c([N+](=O)[O-])ccc(c23)C(=O)N1CCCCl | -6.13% [100 µM] (active) | -11.6% [100 µM] (active) | -64.2% [100 µM] (active) | -92.5% [100 µM] (active) | -99.6% [100 µM] (active) | -87.1% [100 µM] (active) | 23.3% [100 µM] | -37.9% [100 µM] (active) | -57.7% [100 µM] (active) |  |
| N#CC(C#N)C(C#N)C#N | 109% | 107% | 97.4% | 111% | 84% | 104% | 102% | 101% | 112% |  |
| O=C(CC(C(=O)c1ccccc1)N1CCN(Cc2ccccc2)CC1)c1ccccc1 (configuration not stated) | 57.2% | 28.7% | 90.7% | 86.3% | 112% | 58.8% | 92.5% | 97.1% | 119% |  |
| O=C(CSc1nnc(-c2cc(-c3ccccc3)nc3ccccc23)o1)c1ccc(Br)cc1 | 83.7% | 109% | 100% | 104% | 112% | 108% |  | 107% | 102% |  |
| COc1cc(/C=C/c2cc(/C=C/c3ccc(O)c(OC)c3)n(C(=O)Cc3ccccc3)n2)ccc1O | 4.44% (active) | -34.2% (active) | -17% (active) | -18.7% (active) |  | 1.55% (active) | 9.84% (active) | 21.7% |  | 7.27% (active) |
| CC(C)=CCCC(C)c1ccc(C)c2c1OCN(CC1CCNCC1)C2 (configuration not stated) | -8.52% (active) | 23.7% | 75.3% | 81.1% | 87% | 77.2% | 64.3% | 83.5% | 78.7% |  |
| COc1cnc2c(c1)C(=O)c1c-2n(CCCNC(C)C)c(=O)c2cc(F)ccc12 | -13.4% (active) | -28.1% (active) |  | -26.5% (active) | -33.3% (active) | -30.2% (active) | 16% | -16.1% (active) | -5.18% (active) | -0.201% (active) |
| COc1ccc(C2=NN(C(C)=O)C(c3c(C)nn(-c4ccccc4)c3N3CCOCC3)C2)cc1 (configuration not stated) | 90.5% | 97.9% |  | 97.6% | 80.4% | 104% | 96.7% | 94.7% |  | 89.5% |
